# Inconclusive results are not listed. A number with no mark means an inactive call. The source made the active and inactive calls. Calls come from the whole dose curve; as a rule, active = well fitted cell-killing curve with a large enough effect in the repeat runs; inconclusive = weak or mixed curves, or effect the other way; inactive = flat fitted curve, though single readings scatter.
# Test: cAMP Responsive Elements (CRE) small molecule agonists, cell-based qHTS assay: qHTS cell viability counter screen (AID 2060914);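 note: viability read after 3 h of compound exposure; nearly all actives have a fitted effect of over 50% in size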
# Conditions: CRE-bla HEK293T viability, CellTiter-Glo luminescence, 5 h; series mostly up to 92.4 µM; activity change, negative = cytotoxicity: at the top concentration
# Description: National Center for Advancing Translational Sciences [NCATS]
# Division of Preclinical Innovation [DPI]
# U.S. Environmental Protection Agency [EPA]
# National Institutes of Environmental Health Sciences [NIEHS]
# National Toxicology Program [NTP]
# U.S. Food and Drug Administration [FDA]
# CREB (cyclic-AMP Responsive Element Binding Protein) is a cellular transcription factor. It binds to certain DNA sequences called cAMP Responsive Elements (CRE) and regulates the transcription of the genes. […] This cell line can be used to find agonists/antagonists of the cyclic AMP signaling pathway. The activation of the report gene under culture conditions can be detected by fluorescence intensity. This cell line has been used to screen the Tox21 10K compound library to identify agonists that induce oxidative stress. The cytotoxicity of the Tox21 compound library against the CRE-bla cell line was tested in parallel by measuring the cell viability using CellTiter-Glo assay (Promega, Madison, WI) in the same wells.
# Tox21 Assay Protocol Summary:
# CRE-bla Hek 293T cells were suspended in assay medium (DMEM containing 10% dialyzed FBS, 0.1 mM NEAA, 1 mM sodium pyruvate and 25 mM HEPES) and dispensed at 2,000 cells/5 uL /well into 1536-well black wall/clear bottom plates using a Multidrop Combi (ThermoFisher Scientific, Waltham, MA) dispenser. After the assay plates were incubated at 37 C/5% CO2 for 18 hrs, 23 nL of compounds dissolved in DMSO, positive controls or DMSO only was transferred to the assay plate by a pintool workstation (Kalypsys, San Diego, CA). After the plates were incubated at 37 C/5% CO2 for 3 hrs, 1 uL of LiveBLAzer B/G FRET substrate (Invitrogen, Carlsbad, CA) was added to each well using Bioraptr Flying Reagent Dispenser (FRD, Aurora Discovery, San Diego, CA). The plates were incubated at room temperature for 2 h, then fluorescence intensities were measured using an Envision plate reader (PerkinElmer, Shelton, CT) at Excitation 405nm, Emission 460nm and 530nm. The % activity was determined from the ratio of 460nm/530nm. For cell viability readout that measures cytotoxicity, 4 uL /well of CellTiter-Glo reagent was added into the assay plates using Bioraptr FRD. After 30 min incubation at room temperature, the luminescence intensity in the assay plates was measured using a ViewLux (PerkinElmer, Shelton, CT) plate reader.
# % is set by controls: 0 for no effect and ±100 for the full control effect.
SMILES,Potency,"activity change, negative = cytotoxicity"
CCCCCCCC(=O)OCC(COC(=O)CCCCCCC)OC(=O)CCCCCCC,inactive,
CCCCCCC(CO)CCCC (stereo not given),,0.257%
CCN(C=O)CC,,2.15%
C1CCSC1,,-7.16%
COC(=O)Nc1nc2ccc(S(=O)c3ccccc3)cc2[nH]1 (stereo not given),inactive,
COc1ccc2c(c1OC)C(=O)O[C@@H]2[C@H]1c2c(cc3c(c2OC)OCO3)CCN1C,,2.71% [at 42.5 µM]
CCC(C)COC(C)=O (stereo not given),,2.81%
OC[C@H]1O[C@@H](O[C@H]2[C@H](O)[C@@H](O)[C@H](O)O[C@@H]2CO)[C@H](O)[C@@H](O)[C@H]1O,,2.29%
CC1=C(C)C(=O)C(CCCCC#CCCCC#CCO)=C(C)C1=O,,-16.1% [at 42.5 µM]
CC(=O)CC(C)C,,-1.31%
CCOC(=O)C(C#N)=C(c1ccccc1)c1ccccc1,inactive,
CCCCC(CC)COP(=O)(O)OCC(CC)CCCC (stereo not given),inactive,
CC(C)c1ccc(C(=O)N=C(N)N)cc1S(C)(=O)=O,,2.44% [at 42.5 µM]
C=COCCCC,,1.86%
CCCCCCCC/C=C\CCCCCCCC(=O)N(CCO)CCO,,-5.73%
CC(=O)N1CCN(c2ccc(O)cc2)CC1,,-3.77% [at 42.5 µM]
CCCC(=O)O[C@]1(C(=O)CC)CC[C@H]2[C@@H]3CCC4=CC(=O)CC[C@]4(C)[C@H]3[C@@H](O)C[C@@]21C,,6.38% [at 42.5 µM]
Nc1cccc(O)c1,,-5.66%
Brc1cc2ccccc2c2ccccc12,,2.69%
Nc1cc(Cl)c(O)c(Cl)c1,,-7.01%

SMILES,Potency,"activity change, negative = cytotoxicity"
Nc1c(Cl)cc(Cl)cc1Cl,,1.34%
CCC(=O)O[C@]1(C(=O)SCF)[C@H](C)C[C@H]2[C@@H]3C[C@H](F)C4=CC(=O)C=C[C@]4(C)[C@@]3(F)[C@@H](O)C[C@@]21C,,3.07% [at 42.5 µM]
CCN1CCN(C(=O)N[C@@H](C(=O)N[C@@H]2C(=O)N3[C@@H]2SC(C)(C)[C@H]3C(=O)O)c2ccccc2)C(=O)C1=O,,2.27% [at 42.5 µM]
COc1ccccc1O,inactive,
CC(C)(COC(=O)c1ccccc1)COC(=O)c1ccccc1,,-1.25%
CC[C@@H](CO)NCCN[C@@H](CC)CO,,-2.55% [at 42.5 µM]
C=C1CC[C@H](O)CC1=C/C=C1\CCC[C@]2(C)[C@@H]([C@H](C)/C=C/[C@H](C)C(C)C)CC[C@@H]12,inactive,
CCCCCCOC(=O)C(C)C,,-1.83%
O=C(O)CCNC(=O)c1ccc(N=Nc2ccc(O)c(C(=O)O)c2)cc1,,5.21% [at 42.5 µM]
CCCCCCCCSCC,,13.5%
c1ccc(-c2ccc(C(c3ccccc3)n3ccnc3)cc2)cc1 (stereo not given),,-0.754% [at 42.5 µM]
CC1CNCC(C)O1 (stereo not given),,3.53%
Cc1ccc2c(Cl)cc(Cl)c(O)c2n1,,26.6% [at 42.5 µM]
CC(CCO)CCc1ccccc1 (stereo not given),,12.8%
CCCCC(C)C(=O)O (stereo not given),,3.31%
COc1ccc(OC)cc1,inactive,
COc1ccc(S(=O)(=O)Nc2nnc(CC(C)C)s2)cc1,,3.77% [at 42.5 µM]
CC1CC(=O)NN=C1c1ccc(NCC(C)(C)NCC(O)COc2cc(Cl)ccc2C#N)cc1 (stereo not given),,6.91% [at 42.5 µM]
C[Si](C)O[Si](C)(C)O[Si](C)(C)O[Si](C)C,,10.9%
O=C(O)C(=O)Nc1cccc(-c2nn[nH]n2)c1,,12.7% [at 42.5 µM]

# From PubChem BioAssay (Tox21)
